Reference: PubChem BioAssay AID1851 (National Center for Advancing Translational Sciences (NCATS), 2009)
Screen size: about 16,000 compounds; about 4,000 (25%) were called active. About 26% were inconclusive and are not listed. Calls follow the shape of the dose curve; as a rule, active = well fitted curve in the direction sought with a large enough effect; inconclusive = small, poorly fitted or top-dose-only effect, or effect the other way; inactive = no such curve, though single readings can be large or run the other way. Only a sample is shown.

Each compound was assayed against Cytochrome P450 2C9 (Homo sapiens) (UniProt P11712) (assay: Cytochrome panel assay with activity outcomes). Settings: recombinant CYP, pro-luciferin dealkylation, luminescence, p450-cyp2c9; series mostly up to 57.1 µM.
% is scaled to controls: 0 for no effect and ±100 for the full control effect.

Cytochrome P450 2C9 (Homo sapiens), sequence (P11712 whole entry, looked up): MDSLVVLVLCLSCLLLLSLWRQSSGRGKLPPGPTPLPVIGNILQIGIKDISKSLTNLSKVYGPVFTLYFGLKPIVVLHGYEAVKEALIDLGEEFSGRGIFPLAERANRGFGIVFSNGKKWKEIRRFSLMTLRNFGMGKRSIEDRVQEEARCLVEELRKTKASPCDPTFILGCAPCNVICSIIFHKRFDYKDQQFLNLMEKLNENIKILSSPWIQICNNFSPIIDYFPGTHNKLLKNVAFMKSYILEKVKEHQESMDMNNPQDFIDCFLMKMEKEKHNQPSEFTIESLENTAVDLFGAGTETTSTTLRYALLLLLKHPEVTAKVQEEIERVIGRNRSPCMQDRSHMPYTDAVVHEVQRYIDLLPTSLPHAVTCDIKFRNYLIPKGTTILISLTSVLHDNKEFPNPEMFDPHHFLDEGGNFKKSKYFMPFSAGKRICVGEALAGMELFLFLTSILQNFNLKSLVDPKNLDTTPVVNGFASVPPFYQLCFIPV

activity, negative = inhibition, inactive:
O=C1C2=C(Nc3cc([N+](=O)[O-])ccc3N2)O[C@@H]1c1ccc([C@H]2OC3=C(Nc4ccc([N+](=O)[O-])cc4N3)C2=O)cc1 -18.7% [at 11.4 µM], O=C1OCCC=C1[C@@H](O)CCc1ccccc1 5.4% [at 11.4 µM], CCN1C(=O)[C@H]2[C@H]3[C@H](O)[C@H](O)C/C(=N/OC[C@@H](O)COCc4ccco4)[C@H]3CC[C@@H]2C1=O 1.57% [at 11.4 µM], CC1(C)S[C@@H]2[C@H](NC(=O)[C@@H](N)c3ccc(O)cc3)C(=O)N2[C@H]1C(=O)O 17% [at 25.6 µM], CN(C)CCCc1c2ccccc2nc2ccc(Cl)cc12 11.6% [at 11.4 µM], CCOC(=O)N/N=C1/C[C@@H](O)[C@@H](O)[C@@H]2[C@@H]3C(=O)N(CC)C(=O)[C@H]3CC[C@H]12 8.47% [at 11.4 µM], CC(=O)NCCNc1ncnc2ccc(-c3ccc(C(=O)N(C)C)cc3)cc12 3.47% [at 2.29 µM], O=C(O)CCSC1=NCCN1 2.01% [at 11.4 µM], COC(=O)C/C=C\[C@@H](C)[C@@H](/C=N\O[C@@H]1O[C@H](COC(C)=O)[C@H](OC(C)=O)[C@H](OC(C)=O)[C@H]1OC(C)=O)OC -21% [at 11.4 µM], Cc1c(C)c(C)c(CC2(C)CSC2)c(CC2(C)CSC2)c1C 11.8% [at 11.4 µM], COc1cccc2c1C(=O)c1c(O)c3c(c(O)c1C2=O)C[C@@](O)(C(=O)CO)C[C@H]3O[C@H]1C[C@@H](N)[C@H](O)[C@@H](C)O1.[W] 3.88% [at 11.4 µM], Nc1ccc(S(=O)(=O)NCc2nccs2)cc1 -21.4% [at 11.4 µM], O=C(O)C[C@H](NC(=O)CP(=O)(O)O)C(=O)O.[NH-][C@@H]1CCCC[C@@H]1[NH-].[Pt] -7.92% [at 11.4 µM], CS(=O)(=O)Nc1cccc(-c2ccc3ncnc(N4CCOCC4)c3c2)c1 -1.72% [at 2.29 µM], CC(C)=CCC/C(C)=C/CO/N=C1/C[C@@H](O)[C@@H](O)[C@@H]2[C@@H]3C(=O)N(Cc4ccccc4)C(=O)[C@H]3CC[C@H]12 -1.37% [at 11.4 µM], CN1CCN(c2ncncc2-c2ccoc2)CC1 17.1% [at 2.29 µM], C/C=C\C(=O)N(CC)c1ccccc1C -28.3% [at 25.6 µM]

AC50, inactive:
O=C(NCCCN1CCCCCC1)C1CC(=O)N(CCc2ccccc2)C1 (centres undefined), C[C@@H](CN1c2ccccc2Sc2ccccc21)N(C)C, NC(N)=NC(=O)c1nc(Cl)c(N)nc1N, O=C(c1ccncc1)N1CCC2(CC1)CN(Cc1cc(C(F)(F)F)cc(C(F)(F)F)c1)C2, COC(=O)NCC(c1cccnc1)N1CCN(c2ccccc2OC)CC1 (centres undefined), C[C@@](N)(C(=O)O)c1ccc(S(=O)(=O)O)cc1, O=C(C=C1SCCS1)/C=C/c1ccco1, C[n+]1cc2c3c(ccc2c2ccc4cc5c(cc4c21)OCO5)OCO3, Cc1cccc([C@@H]2CN(C)CCc3c2cc(O)c(O)c3Cl)c1, COC(=O)CCC(=O)NNC(=O)c1ccc(Br)cc1, CS(=O)(=O)c1cnc2c(-c3ccc(F)cc3)cnn2c1N, COC(=O)Nc1nc2ccc(Sc3ccccc3)cc2[nH]1, COc1cccc(C(c2c(C)[nH]n(-c3ccccc3)c2=O)c2c(C)[nH]n(-c3ccccc3)c2=O)c1O, CC(C)NC(=O)N1CC[C@@]2(CCCN(C(=O)c3csnn3)C2)C1, CCN1/C(=C/c2ccc3cccc(C)c3[n+]2CC)Sc2ccccc21, NC(=NCc1ccccc1)NC(=O)c1nc(Cl)c(N)nc1N, O=C(Nc1nnc(-c2ccc(Cl)cc2)o1)Nc1ccccc1Cl, C[C@H](NCCc1ccc(O)cc1)[C@@H](O)c1ccc(O)cc1, CC1CC(C)CN(C(=O)CSc2nnc(CSc3ncccn3)n2C)C1 (centres undefined), COc1ccc(-c2nc3cnc(N(C)C)nc3n(CCc3ccccc3)c2=O)cc1, O=C(CC1CCCC1)Nc1ccc2c(c1)CCC2, CCCOc1ccccc1-c1nc2n[nH]nc2c(=O)[nH]1, CNC(=O)Oc1ccc2c(c1)[C@@]1(C)CCN(C)[C@@H]1N2C, O=C(Nc1ccccc1)N1CCC2(CC1)CCN(C(=O)c1ccco1)CC2, Cc1cccc(C)c1NC(=O)c1cc2c(=O)c3ccccc3oc2nc1C(F)(F)F, CN(C(=O)CN(CCO)CC(=O)N(C)C(C)(C)Cc1ccccc1)C(C)(C)Cc1ccccc1, CCC(=O)N[C@@H]1Cc2ccccc2[C@@H](c2ccccc2)C1, CCCCCCCCC(=O)N/N=C/c1ccccn1, CCNc1ncc2nc(-c3ccccc3)c(=O)n(C3CC3)c2n1, COc1cccc(Nc2ncc3nc(CCc4ccccc4)c(=O)n(CCC#N)c3n2)c1, COCCNC(=O)COc1ccc(OCCNC[C@@H](O)COc2ccccc2)cc1, CCNc1ncc2nc(-c3ccc(OC)cc3)c(=O)n(Cc3cccc(OC)c3)c2n1, NC(=O)[C@H]1CC2(CC(c3cccc(NC(=O)c4ccccc4)c3)=NO2)CN1C(=O)[C@H]1CCC(=O)N1 (some centres undefined), CCOC(=O)c1[nH]c(C)c(/C(O)=C2\C(=O)C(=O)N(CCN3CCOCC3)C2c2cccs2)c1C (centres undefined), Cc1ccc(NC(=O)NNC(=O)C2CC(c3cccnc3)=NO2)cc1 (centres undefined), COc1ccc(CCN2CC34C=CC(O3)C(C(=O)NCc3ccccc3)C4C2=O)cc1OC (centres undefined), CCCN(CCc1ccccc1)[C@H]1CCc2c(O)cccc2C1, CCNc1ncc2nc(-c3cccs3)c(=O)n(C[C@H]3CCCO3)c2n1, CCCC[C@@H]1C[C@H]1C(NC(=O)c1ccc(-c2ccccc2)cc1)c1ccc(-c2ccccc2)cc1 (some centres undefined), COc1ccc(/C=N/n2c(C)nnc2C)c(OC)c1, O=C(N/N=C/c1ccccn1)c1ccco1, CN1CCN(c2ncc3nc(-c4cn(C)c5ccccc45)c(=O)n(-c4ccccc4)c3n2)CC1, CCC/C=C(\CCC)C(NC(=O)c1ccc(-c2ccccc2)cc1)c1ccc(C(=O)OC)cc1 (centres undefined), Cc1nc2ccccc2nc(C)c1=NO, C/C(=N\NC(=O)c1ccc(Cl)cc1)c1cccc(NC(=O)C(C)C)c1, O[C@@H](c1ccccc1)C1CCN(CCc2ccccc2)CC1, CO[C@]1(NC(=O)CSCC#N)C(=O)N2C(C(=O)O)=C(CSc3nnnn3C)CS[C@H]21, CCCCN=c1sc(C(=O)OC)cc(=O)n1CCCC, O=c1cnc2cnc(N3CCNCC3)nc2n1Cc1cccs1, CCOc1cc(/C=N/NC(=O)CN2CCCCC2)ccc1OCc1ccccc1, CC[C@]1(O)C[C@H]2CN(CCc3c([nH]c4ccccc34)[C@](C(=O)OC)(c3cc4c(cc3OC)N(C=O)[C@H]3[C@@](O)(C(=O)OC)[C@H](OC(C)=O)[C@@]5(CC)C=CCN6CC[C@]43[C@H]65)C2)C1, O=c1n(CCCN2CCN(c3cccc(Cl)c3)CC2)nc2ccccn12, COC(Cc1nnc(SC)n1-c1ccccc1)OC

AC50, active:
COc1cc(/C=C(\C#N)C(=O)c2ccc(O)c(O)c2)cc(I)c1O 0.501 µM, COC(=O)[C@@]1(Cc2ccc(F)cc2)[C@H]2c3cc(C(=O)N(C)C)n(Cc4ccc(C(F)(F)F)nc4)c3C[C@H]2CN1C(=O)c1ccccc1 25.1 µM, CSc1ccc(CNc2ccccc2)cc1 12.6 µM, CC1CCC(NC(=O)CC(C)(C)Cc2nc3ccccc3c(=O)[nH]2)CC1 (centres undefined) 3.55 µM, CCOC(=O)N1CCN(C(=O)C(C)SCc2ccccc2)CC1 (centres undefined) 3.55 µM, CC(=O)c1cccc(NC(=O)CCC2CCCC2)c1 14.1 µM, Cc1ccc(Cn2nc(C)c(NC(=O)c3cc(-c4ccco4)on3)c2C)cc1 12.6 µM, Cc1ccc(S(=O)(=O)N2CCN(C(=O)c3ccccc3)C2C(C)C)cc1 (centres undefined) 25.1 µM, Cc1nn(C(C)(C)C)c(OC(=O)c2ccco2)c1Sc1ccccc1 10 µM, Cc1nn(C(=O)c2cccnc2)c(C)c1Sc1ccc(Br)cc1 10 µM, Cc1ccc(N=Nc2c(N)[nH]n3c(=O)c4c(nc23)CCCC4)cc1 10 µM, COC(=O)c1ccc(C(NC(=O)c2ccco2)[C@]2(C)C[C@H]2C2CCCCC2)cc1 (some centres undefined) 10 µM, CCOC(=O)CC(=O)CSc1nnc2c(n1)[nH]c1ccccc12 8.91 µM, Cc1ccc(N(CCC#N)C(=O)CSc2ccc3c(c2)OCCO3)cc1 5.01 µM, O=C(C(NS(=O)(=O)c1cccs1)c1ccccc1)N1CCN(c2ccccc2)CC1 (centres undefined) 8.91 µM, CN1C(=O)/C(=C\c2ccccc2)Sc2ccc(C(=O)N3CCN(c4ccccn4)CC3)cc21 11.2 µM, O=C(c1ccncc1)N1CCC2(CC1)CCN(c1ccccn1)CC2 10 µM, Cc1nc2c(O)cccc2c(=O)[nH]1 3.98 µM, CCn1c(SCc2nc3ccccc3[nH]2)nnc1-c1ccc(OC)cc1 12.6 µM, CCOc1ccc(N(C(=O)/C=C/C(=O)Nc2cc(C)on2)C(C(=O)NC2CCCC2)c2ccccc2C)cc1 (centres undefined) 3.16 µM, N/C(=N\c1nc2ccccc2o1)NC(=O)c1ccccc1F 12.6 µM, CCOC(=O)c1c(N2C(=O)Nc3cc(Cl)c(Cl)cc3N2O)sc2c1CCCCC2 3.55 µM, O=C(c1ccncc1)N1CCC2(CC1)CN(c1ccccc1)C2 2.51 µM, COc1ccc(Cc2nnc(NC(=O)c3ccco3)s2)cc1 2.82 µM, Cc1ccc(C)c(Cn2c(C(=O)OC(C)C)cc3c2ccn3C)c1 8.91 µM, CC(/C=C1\N=C(SCc2ccccc2Cl)SC1=O)=C\c1ccccc1 1.58 µM, CCOC(=O)Cn1nnc2c(sc3nc4c(c(-c5ccc(Cl)cc5)c32)CCC4)c1=O 12.6 µM, Cc1nn(Cc2c(Cl)cccc2Cl)c(C)c1NC(=O)c1cnn2c(C(F)F)cc(-c3ccccc3)nc12 1.26 µM, CC(=O)c1ccc(-n2c(CCC(=O)O)ccc2-c2cccs2)cc1 14.1 µM
